# Several values for one entry are separate records, joined by “and”; a condition that tells them apart may be missing. Identical values can stand only once. This is part of a sample that, as a whole, favours compounds with a hit. Of some 83,000 tested, about 20% had one in any assay.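 Cells were grown in 96-well plates and exposed to the test compound at a single concentration for 48 hours; results are reported as percent growth, with values below 10 considered active.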 Activity calls are given as the source filed them.
# How the values were obtained:
# Experiment in all cases: NCI-60 one-dose screen, 48 h (100 = growth as untreated, 0 = no growth, -100 = all killed)
# Settings in all cases: 10 µM
# [1] = tested on: NCI-H23 lung
# [2] = tested on: NCI-H226 lung
# [3] = tested on: NCI-H322M lung
# [4] = tested on: HOP-62 NSCLC
# [5] = tested on: NCI-H460 lung
# [6] = tested on: NCI-H522 lung
# [7] = tested on: 786-0 renal
# [8] = tested on: COLO 205 colon
# [9] = tested on: HOP-92 NSCLC
# [10] = tested on: A549/ATCC NSCLC
Compound,growth [1],growth [2],growth [3],growth [4],growth [5],growth [6],growth [7],growth [8],growth [9],growth [10]
COc1ccccc1/C=C/[N+](=O)[O-],74.9% (inactive),96.1% (inactive),102% (inactive),97.1% (inactive),74.4% (inactive),62.6% (inactive),93.1% (inactive),79.3% (inactive),,
CC(C)C1(NC(=O)C2CC3c4cccc5[nH]cc(c45)CC3N(C)C2)OC2(O)C3CCCN3C(=O)C(Cc3ccccc3)N2C1=O (stereo not drawn),99.4% (inactive),103% (inactive),118% (inactive),110% (inactive),109% (inactive),82.1% (inactive),96.3% (inactive),106% (inactive),,
CC(C)(C)OOC(=O)/C=C\C(=O)OOC(C)(C)C,103% (inactive),102% (inactive),,97.7% (inactive),109% (inactive),107% (inactive),108% (inactive),,88.3% (inactive),110% (inactive)
COc1cc([C@@H]2c3cc4c(c(O)c3C[C@H]3COC(=O)[C@@H]32)OCO4)cc(OC)c1OC,17.3% (inactive),48.8% (inactive),21.9% (inactive),,0.25% (active),,-69.8% (active),-69.5% (active),-31.4% (active),24.9% (inactive)
COc1cc2c(cc1OC)C13CCN4CC5=CCOC6CC(=O)N2C1C6C5CC43 (stereo not drawn),90% (inactive) and 100% (inactive),95.9% (inactive) and 95.7% (inactive),,120% (inactive) and 102% (inactive),120% (inactive) and 83.2% (inactive),105% (inactive) and 99.1% (inactive),112% (inactive) and 99.6% (inactive),95.8% (inactive) and 89% (inactive),87.4% (inactive),99.4% (inactive)
O=[N+]([O-])/C=C/c1ccc([N+](=O)[O-])cc1,56.7% (inactive) and 68.7% (inactive),114% (inactive),,69.5% (inactive) and 107% (inactive),19.9% (inactive) and 102% (inactive),81.6% (inactive) and 47.3% (inactive),55.2% (inactive) and 98.1% (inactive),-8.72% (active) and 50.6% (inactive),67.6% (inactive) and 97.8% (inactive),44.2% (inactive) and 101% (inactive)
COC(=O)C1C(O)C(C)C(O)C(C)/C=C\C=C(C)C(=O)Nc2c(C)c(OC(C)=O)c3c(c2O)C(=O)C(C)=C2OCOC(=C23)C(C)=CC(C)(O)C(O)C(C)C1O (stereo not drawn),97.6% (inactive),99.2% (inactive),106% (inactive),96.8% (inactive),111% (inactive),,107% (inactive),94.7% (inactive),,
O=C(CBr)Nc1ccc(Cl)cc1,81.2% (inactive),91.2% (inactive),101% (inactive),,106% (inactive),,56.6% (inactive),-3.53% (active),91.9% (inactive),100% (inactive)
Oc1ccccc1-c1ccccc1,98.9% (inactive) and 104% (inactive),104% (inactive) and 99.3% (inactive),,101% (inactive) and 103% (inactive),104% (inactive),95.2% (inactive),105% (inactive),,98.7% (inactive) and 112% (inactive),100% (inactive) and 95.8% (inactive)
CCOP(=O)(OCC)C(O)c1ccccc1Cl (stereo not drawn),99.4% (inactive),98.1% (inactive),93.8% (inactive),109% (inactive),102% (inactive),,102% (inactive),107% (inactive),,105% (inactive)
NC(Cc1ccccc1)c1ccccc1 (stereo not drawn),97.7% (inactive) and 105% (inactive),91.9% (inactive) and 97.7% (inactive),102% (inactive) and 103% (inactive),105% (inactive),107% (inactive) and 111% (inactive),94.5% (inactive),97.4% (inactive) and 98.4% (inactive),103% (inactive) and 105% (inactive),,111% (inactive)
O=[N+]([O-])c1cc[n+]([O-])c2ccccc12,-72.1% (active),-17.8% (active),,-47.9% (active),-58.4% (active),-61.6% (active),-49.2% (active),,-41.6% (active),
Cn1c(O)c(N=O)c(=O)n(C)c1=O,94.4% (inactive) and 95.1% (inactive),93.3% (inactive) and 103% (inactive),,101% (inactive) and 90.9% (inactive),110% (inactive) and 102% (inactive),,104% (inactive) and 93.3% (inactive),,101% (inactive) and 85.9% (inactive),107% (inactive) and 98.1% (inactive)
COc1cc(/C=C\[N+](=O)[O-])ccc1O,83.1% (inactive) and 77.3% (inactive),91.2% (inactive) and 98.3% (inactive),,99.8% (inactive) and 101% (inactive),96.6% (inactive) and 94% (inactive),,43.2% (inactive) and 90.8% (inactive),,73.2% (inactive) and 102% (inactive),89.2% (inactive) and 76.1% (inactive)
O=C(O)c1cc(Cc2ccc(O)c(C(=O)O)c2)ccc1O (tested in a mixture with another compound),87.6% (inactive),88.7% (inactive),,79.3% (inactive),65.9% (inactive),-49.9% (active),78% (inactive),42.4% (inactive),-49.4% (active),79.9% (inactive)
C[CH2][Hg][S]c1ccccc1C(=O)O,11.3% (inactive),-53.4% (active),66.2% (inactive),47.2% (inactive),36% (inactive),,1.68% (active),-100% (active),,
O=[N+]([O-])c1ccc(N2CCOCC2)c2c1no[n+]2[O-],13.1% (inactive),35.7% (inactive),,8.11% (active),6.53% (active),-70.5% (active),-12.8% (active),,-31.9% (active),21.4% (inactive)
C/C1=C\[C@H](C)C[C@H](C)OC(=O)C[C@H](c2ccc(O)cc2)NC(=O)[C@@H](Cc2c(Br)[nH]c3ccccc23)N(C)C(=O)[C@H](C)NC(=O)[C@@H](C)C1,-4.18% (active),-6.93% (active),8.82% (active),-40.4% (active),-13% (active),-62.5% (active),-55.9% (active),,,
CC[C@@]1(O)C[C@H](OC2CC(N(C)C)C(O)C(C)O2)c2c(cc3c(c2O)C(=O)c2c(O)ccc(O)c2C3=O)[C@H]1C(=O)OC (stereo partly drawn),-79.6% (active),-62.3% (active),,-69.6% (active),-64% (active),-70.1% (active),-97.5% (active),-80.1% (active),-68.9% (active),-84.8% (active)
C=C1C(=O)O[C@@H]2C[C@@H](C)[C@@H]3C=CC(=O)[C@@]3(C)[C@@H](O)[C@H]12,-36.3% (active),-38.6% (active),-24.7% (active),-44.6% (active),-26.4% (active),-81.2% (active),-71.6% (active),-95% (active),,-3.45% (active)
C/C(=C\c1ccc(Cl)c(Cl)c1)[N+](=O)[O-],44.6% (inactive) and 94.8% (inactive),98.1% (inactive),,86.9% (inactive),55.6% (inactive) and 105% (inactive),-87.3% (active) and 82.6% (inactive),45.8% (inactive) and 94.9% (inactive),-57.9% (active) and 101% (inactive),-29.8% (active) and 89.5% (inactive),
O=[N+]([O-])/C=C\c1ccc2c(c1)OCO2,87.2% (inactive),103% (inactive),113% (inactive),,84.8% (inactive),72.2% (inactive),89.6% (inactive),89.8% (inactive),79.3% (inactive),
C=NCC#N,97.8% (inactive) and 97.9% (inactive),107% (inactive) and 99.3% (inactive),,93.2% (inactive) and 93.4% (inactive),102% (inactive) and 120% (inactive),,99.4% (inactive) and 103% (inactive),,97.6% (inactive),110% (inactive) and 104% (inactive)
O=[N+]([O-])c1ccc(Br)c([N+](=O)[O-])c1,108% (inactive),101% (inactive),,115% (inactive),94.8% (inactive),-28.5% (active),108% (inactive),0.504% (active),109% (inactive),
O=c1[nH]c2ccccc2n1C1CCN(CCCC(c2ccc(F)cc2)c2ccc(F)cc2)CC1,59.8% (inactive) and 38% (inactive),92.1% (inactive) and 61.6% (inactive),,84% (inactive) and -30.2% (active),-0.452% (active) and 2.65% (active),62.3% (inactive) and 33.6% (inactive),-43.7% (active) and -57.1% (active),,-42.3% (active) and 27.1% (inactive),
CC(=O)Nc1c2sscc-2n(C)c1=O,-95.3% (active),-100% (active),-100% (active),-100% (active),-77.4% (active),,-100% (active),-87.1% (active),,
O=S(=O)(F)c1ccc(Cl)cc1,100% (inactive),109% (inactive),,106% (inactive),113% (inactive),101% (inactive),107% (inactive),107% (inactive),86.8% (inactive),98.3% (inactive)
CCCCCCCC[N+]12CN3CN(CN(C3)C1)C2,92% (inactive),98.2% (inactive),,102% (inactive),101% (inactive),,89.5% (inactive),104% (inactive),85.9% (inactive),97.8% (inactive)
CCOP(=O)(OCC)/C(C#N)=C/c1ccc(Br)cc1,92.9% (inactive),96.2% (inactive),,89.7% (inactive),104% (inactive),,104% (inactive),,69.6% (inactive),

# — PubChem BioAssay (NCI)
